Reference: paper PMC3737563, “Investigation of DNA sequence recognition by a streptomycete MarR family transcriptional regulator through surface plasmon resonance and X-ray crystallography”

The sequences below were run against T1, SCO3205 (MarR family regulator) (Streptomyces coelicolor, UniProt Q9KYU1 1-163) (assay: SPR (ReDCaT); 100 nM SCO3205 dimer; HBS-EP+ buffer: 10 mM HEPES pH 7.4, 150 mM NaCl, 3 mM EDTA, 0.05% (v/v) surfactant P20; 20 C; Biacore T200, ReDCaT SA chip; high values mean tight binding). Conditions: protein: recombinant; tags: N-terminal His tag plus TEV site, not removed; chain copies: 2; label: biotin linker S6 hybridised to overhang; dsDNA, one strand shown.
T1 sequence: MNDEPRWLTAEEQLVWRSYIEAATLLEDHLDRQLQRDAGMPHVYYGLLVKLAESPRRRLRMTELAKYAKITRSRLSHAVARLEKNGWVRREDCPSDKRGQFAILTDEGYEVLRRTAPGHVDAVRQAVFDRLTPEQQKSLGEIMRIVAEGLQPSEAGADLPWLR

Sequence | binding signal [%Rmax]
CGAGACGGTTCCTTGAACATTAAACAAAAT | 102
TCAATCTACGCCGATTTTGTTTAATGTTC | 5
ACGCCGATTTTGTTTAATGTTCAA | 29.9
ACGGCACGTAAAGATTGAGAGTTCAAGT | 80.4
CAATACTTGAACTCTCAATCTTTA | 101
ACGCCGATTTTGTTTAATGTTCAAGGAA | 94
ACGCCGATTTTGTTTAATGTTCAAGG | 81
ACTCCAATACTTGAACTCTCAA | 41.3
ACTCCAATACTTGAACTCTCAATC | 92.7
ACGCCGATTTTGTTTAATGTTCAAGGAACCGTCT | 118
TTTTGTTTAATGTTCAAGGAACCGTCTCG | 127.2 ± 0.636
ACTCCAATACTTGAACTCTCAATCTTTACG | 119
CGAGACGGTTCCTTGAACATTAAACA | 68.6
ACGGCACGTAAAGATTGAGAGTTCAA | 4.7
ACTCCAATACTTGAACTCTCAATCTTTACGTGCC | 110
ACTCCAATACTTGAACTCTCAATCTTTACGTGCCGT | 115
ACGCCGATTTTGTTTAATGTTC | 5.1
ACTCTCAATCTTTACGTGCCGTCAATCTA | 3.05 ± 0.354
ACTCCAATACTTGAACTCTCAATCTTTACGTG | 108
CGAGACGGTTCCTTGAACATTAAACAAA | 68.4

Sequence | binding signal [%Rmax]
ACTCCAATACTTGAACTCTCAATCTTTA | 115
ACGGCACGTAAAGATTGAGAGTTCAAGTATTGGA | 116
CGAGACGGTTCCTTGAACATTAAACAAAATCGGC | 112
ACGGCACGTAAAGATTGAGAGTTCAAGTATTGGAGT | 110
ACGGCACGTAAAGATTGAGAGTTCAAGTATTG | 112
ACTCCAATACTTGAACTCTC | 7.8
ACGGCACGTAAAGATTGAGAGTTCAAGTAT | 87.9
TACTTGAACTCTCAATCTTTACGTGCCGT | 113.9 ± 0.424
CGAGACGGTTCCTTGAACATTAAACAAAATCG | 108
CGAGACGGTTCCTTGAACATTAAA | 22
TTGATGTTGAATGTTCAACCAGTC | 118
ACTCCAATACTTGAACTCTCAATCTT | 116
CATGGCTACTCCAATACTTGAACTCTCAA | 35.7 ± 0.566
GACCTGTTCAAAGCTCAAGCAGAA | 48.5
ACGCCGATTTTGTTTAATGTTCAAGGAAC | 109.7 ± 0.566
CGAGACGGTTCCTTGAACATTAAACAAAATCGGCGT | 108
ACGCCGATTTTGTTTAATGTTCAAGGAACCGT | 110
ACTCCAATACTTGAACTCTCAATCTTTAC | 115.8 ± 0.283
ACGCCGATTTTGTTTAATGTTCAAGGAACC | 117
AAGAAGTTCAAGCTTCAACCAAAA | 95.2
